Consider twelve compounds from PubChem BioAssay.

Active and inactive are the calls of the source.

In assay [1] the test system is Plasmodium falciparum Sir2 (PF13_0152, Sir2A). Kind of assay: Plasmodium falciparum Sir2A binding compounds – biochemical, small-molecule microarray, 635 nm fluorescence, primary screen (AID 1098).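 Note: score merges spot fluorescence intensity with its signal-to-noise ratio.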 Particulars: fluorescence 635 nm, higher = more signal.
Assay [2] in a line: probe aDKK1 binding to arrayed compounds – biochemical, biotinylated probe, 635/667 nm fluorescence, primary screen (AID 1099).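 Note: score merges 667nm spot fluorescence with signal to noise across triplicate slides; reference of the scale not given here.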 Conditions: small-molecule microarray, higher = more signal.
Assay [3] can be described thus: probe aCHRDL2 binding to arrayed compounds – biochemical, biotinylated probe, 635/667 nm fluorescence, primary screen (AID 1100). Conditions: small-molecule microarray, higher = more signal.
Assay [4] can be described thus: change in splice reporter luminescence, either direction, cell-based, HEK293, spliceosome inhibition project, primary screen (AID 1101).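 Note: HEK293 cells carrying a splicing-competent luciferase reporter gene; test concentration not given here.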 Particulars: HEK293 splicing luciferase reporter, 24 h, higher = more signal, called active from +8 up or from −8 down.
Assay [5] concerns the target Fibroblast growth factor 10 (Homo sapiens) (UniProt O15520). Kind of assay: compounds binding fibroblast growth factor 10 – biochemical, small-molecule microarray, 635 nm fluorescence, primary screen (AID 1102). Particulars: FGF10 binding, fluorescence 635 nm, higher = more signal.
The test system of assay [6] is glycogen synthase kinase-3 (GSK3A per assay name; protocol says GSK3B). Kind of assay: compounds binding glycogen synthase kinase-3 – biochemical, small-molecule microarray, 635 nm fluorescence, GSK3A, primary screen (AID 1103). Note: the record names both GSK3A and GSK3B. Conditions: fluorescence 635 nm, higher = more signal.
The target in assay [7] is Epidermal growth factor receptor (Homo sapiens) (UniProt P00533). Kind of assay: compounds binding epidermal growth factor receptor – biochemical, small-molecule microarray, 635 nm fluorescence, primary screen (AID 1104).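 Note: score merges 667 nm emission intensity with spot signal to noise over triplicate slides.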 Conditions: EGFR binding, higher = more signal.
Sequence of Epidermal growth factor receptor (Homo sapiens) (P00533 whole entry, looked up): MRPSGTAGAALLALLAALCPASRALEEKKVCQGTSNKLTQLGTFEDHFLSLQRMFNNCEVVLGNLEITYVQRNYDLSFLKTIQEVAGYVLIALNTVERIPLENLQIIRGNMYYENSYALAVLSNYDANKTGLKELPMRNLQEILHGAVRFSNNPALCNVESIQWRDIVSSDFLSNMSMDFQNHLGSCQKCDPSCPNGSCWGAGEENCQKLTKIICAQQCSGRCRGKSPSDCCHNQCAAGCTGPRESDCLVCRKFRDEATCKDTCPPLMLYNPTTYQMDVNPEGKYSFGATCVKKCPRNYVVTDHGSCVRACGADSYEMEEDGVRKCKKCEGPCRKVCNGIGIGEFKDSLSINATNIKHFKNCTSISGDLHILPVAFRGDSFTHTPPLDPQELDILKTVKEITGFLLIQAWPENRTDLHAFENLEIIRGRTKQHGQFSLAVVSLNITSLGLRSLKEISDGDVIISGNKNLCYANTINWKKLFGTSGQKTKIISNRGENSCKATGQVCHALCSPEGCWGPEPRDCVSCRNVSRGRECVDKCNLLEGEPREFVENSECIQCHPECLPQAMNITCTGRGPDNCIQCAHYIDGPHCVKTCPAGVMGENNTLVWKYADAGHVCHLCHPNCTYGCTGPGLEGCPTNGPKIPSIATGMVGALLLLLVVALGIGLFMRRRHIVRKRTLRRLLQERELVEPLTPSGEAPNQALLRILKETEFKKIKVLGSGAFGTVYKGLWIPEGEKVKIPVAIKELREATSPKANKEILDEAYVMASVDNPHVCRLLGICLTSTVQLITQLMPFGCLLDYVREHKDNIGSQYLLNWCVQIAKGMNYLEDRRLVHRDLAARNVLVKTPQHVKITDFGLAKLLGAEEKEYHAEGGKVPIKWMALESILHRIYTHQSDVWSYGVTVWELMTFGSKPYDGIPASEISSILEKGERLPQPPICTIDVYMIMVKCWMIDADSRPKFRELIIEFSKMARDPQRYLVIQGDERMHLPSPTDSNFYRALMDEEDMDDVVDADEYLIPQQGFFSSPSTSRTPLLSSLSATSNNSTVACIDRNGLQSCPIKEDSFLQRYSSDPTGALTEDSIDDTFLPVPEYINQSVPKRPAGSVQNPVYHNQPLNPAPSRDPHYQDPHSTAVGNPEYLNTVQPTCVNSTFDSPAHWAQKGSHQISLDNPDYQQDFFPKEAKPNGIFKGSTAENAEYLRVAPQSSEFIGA
Assay [8] has as its target Follistatin-related protein 3 (Homo sapiens) (UniProt O95633). Kind of assay: compounds binding follistatin-related protein 3 – biochemical, small-molecule microarray, 635 nm fluorescence, primary screen (AID 1105).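 Note: score merges emission near 667 nm and signal to noise per printed spot across three slides.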 Conditions: FSTL3 binding, higher = more signal.
In assay [9] the target is Dickkopf-related protein 1 (Homo sapiens) (UniProt O94907). Kind of assay: small molecules binding DKK1 protein – biochemical, small-molecule microarray, 635 nm fluorescence scan, primary screen (AID 1106).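 Note: score merges emission near 667 nm with signal to noise over three replicate slides.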 Particulars: higher = more signal.
Sequence of Dickkopf-related protein 1 (Homo sapiens) (O94907 whole entry, looked up): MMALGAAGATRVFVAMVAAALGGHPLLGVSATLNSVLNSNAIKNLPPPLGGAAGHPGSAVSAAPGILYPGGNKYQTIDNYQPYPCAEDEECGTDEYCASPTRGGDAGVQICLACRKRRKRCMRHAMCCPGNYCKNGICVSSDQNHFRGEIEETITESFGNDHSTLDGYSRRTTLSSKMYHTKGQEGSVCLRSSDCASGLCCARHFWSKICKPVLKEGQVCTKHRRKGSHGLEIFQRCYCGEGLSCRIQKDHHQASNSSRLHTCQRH
Assay [10] has as its system Inhibin beta A chain (activin A). Kind of assay: small molecules binding activin A – biochemical, small-molecule microarray, 635 nm fluorescence scan, primary screen (AID 1107).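 Note: mouse activin A protein probed at 4.33 µg/mL on printed slides; score merges bound-protein fluorescence near 667 nm with spot signal-to-noise.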 Conditions: INHBA, higher = more signal.

Sequence of Fibroblast growth factor 10 (Homo sapiens) (O15520 whole entry, looked up): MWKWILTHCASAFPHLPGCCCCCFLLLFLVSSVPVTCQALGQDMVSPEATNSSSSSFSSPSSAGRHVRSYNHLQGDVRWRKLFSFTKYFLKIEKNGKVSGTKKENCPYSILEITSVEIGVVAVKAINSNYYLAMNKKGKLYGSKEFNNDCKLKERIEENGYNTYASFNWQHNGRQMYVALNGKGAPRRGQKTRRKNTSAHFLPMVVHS
Sequence of Follistatin-related protein 3 (Homo sapiens) (O95633 whole entry, looked up): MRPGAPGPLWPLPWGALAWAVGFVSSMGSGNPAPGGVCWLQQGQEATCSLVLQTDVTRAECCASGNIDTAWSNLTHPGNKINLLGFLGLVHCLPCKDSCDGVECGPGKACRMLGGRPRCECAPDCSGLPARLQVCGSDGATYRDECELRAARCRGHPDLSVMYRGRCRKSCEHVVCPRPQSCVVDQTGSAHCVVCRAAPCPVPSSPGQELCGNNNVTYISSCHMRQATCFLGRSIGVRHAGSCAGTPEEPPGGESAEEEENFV

On to `C=C(C)C(=O)OC[C@H]1CN2[C@@H](CC[C@@H](C)[C@@H]2c2ccc(Br)cc2)C(=O)O1`, for which the composite z-score in assay [1] is 0.789; in assay [2], -0.366; in assay [3] it was -0.264; in [5] it was 0.261; in assay [6] it was 0.179; in assay [7] it was 0.135. Besides, the composite z-score is -0.214 in assay [8], 0.302 in assay [9] and 1.26 in [10]. The z-score in [4] was -0.286 (inactive).

In the case of `CO[C@@H]1COC(=O)CC=C[C@H](C)[C@H](OC)COC(=O)[C@@H]2CCCN2C(=O)CC=C[C@H]1C`, the composite z-score in assay [1] is 0.811; in assay [2], -0.48; in assay [3], -1.38; in assay [5] it was 0.487; in assay [6], 0.562; in [7] it was 1.15. The composite z-score in [8] was 1.25; in assay [9] it was 1.52; in [10], 1.14. In addition, the z-score in assay [4] is -0.127 (inactive).

With `CON=C(C)CCN1CCc2nc(-c3ccccc3)c(-c3ccccc3)cc2C1`, the composite z-score is 0.689 in assay [1]; -0.104 in assay [2]; 0.173 in assay [3]; -0.0075 in assay [5]; -0.478 in [6]; 0.629 in assay [7]. Further, the composite z-score in assay [8] amounted to 0.272; in [9] it was 0.468; in assay [10] it was 1.25. Moreover, the z-score in assay [4] is -0.316 (inactive).

As for `COc1ccc(COC(=O)NN=C2C[C@@H](O)[C@@H](O)[C@@H]3[C@@H]4C(=O)N(C[C@@H]5CCCO5)C(=O)[C@@H]4CC[C@H]23)cc1`, the composite z-score was -0.321 in assay [1]; 1 in [2]; 1.26 in assay [3]; -0.494 in assay [5]; -0.797 in assay [6]; -0.211 in assay [7]. Besides, the composite z-score is -1 in assay [8], -0.746 in assay [9] and 0.229 in [10]. In [4], the z-score is 0.0734 (inactive).

For the compound `CCOC(=O)[C@H](Cc1ccccc1)NC(=O)CCC1CC(OC(=O)NCCc2ccc(F)cc2)CC2(CCCC(COC(=O)NCCOc3ccccc3)O2)O1` (stereo not given in full), the composite z-score in assay [1] is 0.87; in assay [2] it was -0.119; in [3] it was -0.442; in [5] it was 0.979; in assay [6] it was 1.28; in assay [7], 0.597. The composite z-score in assay [8] was 1.31; in assay [9], 1.05; in [10], -0.155. Besides, the z-score in assay [4] was -0.421 (inactive).

In the case of `CC(=O)OC[C@H]1O[C@@H](ON=C(C)C)[C@H](OC(C)=O)[C@@H](OC(C)=O)[C@@H]1OC(C)=O`, the composite z-score in assay [1] was -0.745; in assay [2] it was -0.191; in assay [3] it was 0.46; in assay [5] it was -0.527; in [6] it was -1.28; in assay [7], -0.246. Moreover, the composite z-score in [8] is -1.57; in assay [9] it was -1.38; in assay [10], -2.17. Also, the z-score in assay [4] was 0.851 (inactive).

For the compound `CCOC(=O)CCN1C(=O)[C@H]2[C@H]3[C@H](O)[C@H](O)CC(=NO[C@@H]4O[C@H](CO)[C@@H](O)[C@H](O)[C@H]4O)[C@H]3CC[C@H]2C1=O`, the composite z-score in assay [1] is 0.29; in assay [2], 0.198; in [3] it was -0.141; in [5], 0.655; in assay [6], 0.822; in [7], 0.563. Besides, the figures for the composite z-score in assay [8], in assay [9] and in assay [10] were 0.231, 0.315 and 0.401, respectively. Moreover, the z-score in assay [4] is -0.265 (inactive).

In the case of `CON=C(C)CCC(=O)OC[C@H]1O[C@H](C#Cc2ccccc2)C=C[C@@H]1Oc1ccc(C)cc1`, the composite z-score in [1] is 0.699; in [2], 0.0281; in assay [3], -0.22; in assay [5], 0.19; in assay [6], -0.252; in [7], 0.252. For the same compound, the figures for the composite z-score in assay [8], in [9] and in assay [10] were 0.407, 0.572 and 0.719, respectively. The z-score in [4] is 0.825 (inactive).

As for `C=CC[C@@H]1C=CC(ON=C(C)C)[C@@H](CO)O1` (stereo not given in full), the composite z-score in assay [1] was 0.24; in assay [2], -0.011; in assay [3], -0.127; in assay [5], -0.766; in assay [6], -0.689; in assay [7] it was 0.0691. Also, the composite z-score in [8] was -0.899; in assay [9], -0.307; in [10], 1.14. Further, the z-score in [4] was 0.304 (inactive).

For the compound `CCOC(=O)NN=C1C[C@@H](O)[C@@H](O)[C@@H]2[C@@H]3C(=O)N(C[C@@H]4CCCO4)C(=O)[C@@H]3CC[C@H]12`, the composite z-score is 0.348 in [1]; -0.0748 in assay [2]; -0.317 in assay [3]; 0.515 in assay [5]; 0.417 in assay [6]; 0.401 in assay [7]. Moreover, the composite z-score in [8] is 0.264; in assay [9], 0.504; in [10] it was 0.17. Moreover, the z-score in assay [4] is 0.488 (inactive).

Regarding `COc1ccc(OC[C@H]2CN3[C@@H](CC[C@@H](C)[C@@H]3c3ccc(Br)cc3)C(=O)O2)cc1`, the composite z-score was 0.233 in [1]; -0.278 in [2]; -0.345 in assay [3]; 0.0848 in [5]; 0.16 in [6]; 0.204 in assay [7]. Also, the composite z-score in assay [8] worked out at 0.142; in [9], 0.344; in [10], 0.607. Also, the z-score in [4] is -0.319 (inactive).

Regarding `CC(C)=CCCC(C)=CCON=C1C[C@@H](O)[C@@H](O)[C@@H]2[C@@H]3C(=O)N(Cc4ccc5c(c4)OCO5)C(=O)[C@@H]3CC[C@H]12`, the composite z-score is 0.567 in assay [1]; -0.101 in [2]; -0.257 in assay [3]; 0.797 in [5]; 0.327 in [6]; 0.426 in assay [7]. Also, the composite z-score in assay [8] came out at 0.821; in assay [9], 0.35; in assay [10], 1.02. The z-score in [4] was 0.294 (inactive).
